High-throughput results (PubChem BioAssay)
HT1080NT lethal = qHTS for induction of synthetic lethality in tumor cells producing 2HG: qHTS for the HT-1080-NT fibrosarcoma cell line; AID 686970, 2013; HT-1080-NT fibrosarcoma viability, CellTiter-Glo ATP luminescence, 48 h; Potency, µM (highest dose often 46.1 µM), most hits filed as cytotoxic; 360,000 tested, 1.6% active;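 note: NT is the 2HG producing partner of a matched IDH1 knockdown line; nearly all actives have a fitted effect of over 55% in size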
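Compounds were tested in concentration-response format on HT-1080-NT cells for 48 hours at 37 degrees C. Cell viability came from CellTiter-Glo luminescence; curves were classified by r2, response magnitude and activity.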
KB-V1 MDR tox = qHTS assay for MDR1-selective chemotherapeutics: Primary screen using the drug-selected MDR subline cells KB-V1; KB-V1 MDR cells viability, CellTiter-Glo, 72 h; Potency, µM (highest dose often 46.1 µM), usual class: cytotoxic; 400,000 tested, 3.4% active; AID 1347076, 2019; note: nearly all actives have a fitted effect of over 60% in size
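KB-V1 MDR subline cells in DMEM (phenol-red free, 10% FBS) exposed to compounds in qHTS concentration series for 72 h at 37 degrees C. Viability read by CellTiter-Glo luminescence; concentration-effect curves fitted after normalization and correction.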
DT40 TDP1 no CPT = qHTS for Inhibitors of human tyrosyl-DNA phosphodiesterase 1 (TDP1): qHTS in cells in absence of CPT | AID 686978, 2013 | DT40 Tdp1-/- hTDP1 cells, no CPT, ATP luminescence, 48 h | Potency, µM (doses to about 46.2 µM), most hits filed as inhibitors | 420,000 tested, 15% active; note: nearly all actives have a fitted effect of over 55% in size
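Seeded 400 DT40-hTDP1 cells/well (vehicle DMSO, no 20 nM CPT); pinned compounds; ≥48 hr at 37 °C; CellTiter-Glo luminescence as viability measure.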
HT1080 IDH1KD tx = qHTS for induction of synthetic lethality in tumor cells producing 2HG: qHTS for the HT-1080-IDH1KD cell line. HT-1080 IDH1 knockdown viability, ATP luminescence, 48 h. Potency, µM (doses to about 46.1 µM), hits mostly cytotoxic. 360,000 tested, 2% active
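% activity derives from luminescence (CellTiter-Glo), normalised to DMSO and no-cell wells. HT-1080-IDH1KD cells, 750/well, had 48 h compound exposure at 37 °C.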
KB-3-1 tox = qHTS assay for MDR1-selective chemotherapeutics: Primary screen using the parental adenocarcinoma cell KB-3-1; KB-3-1 viability, CellTiter-Glo ATP luminescence, 72 h; Potency, µM (series often up to 46.1 µM), most hits filed as cytotoxic; 400,000 tested, 1.4% active; note: nearly all actives have a fitted effect of over 60% in size
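KB-3-1 parental drug-naive adenocarcinoma cells in DMEM/10% FBS, incubated 72 h at 37 C with pin-transferred compounds across a concentration series. Viability by CellTiter-Glo luminescence; concentration-response curves fitted after normalization.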
TDP1 cell CPT = qHTS for Inhibitors of human tyrosyl-DNA phosphodiesterase 1 (TDP1): qHTS in cells in presence of CPT; chicken DT40 Tdp1-/-;hTDP1 cells + 20 nM CPT, ATP luminescence, 48 h; Potency, µM (series often up to 46.2 µM), most hits filed as inhibitors; 420,000 tested, 12% active; note: nearly all actives have a fitted effect of over 55% in size
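Chicken DT40 Tdp1-/- cells complemented with human TDP1, 400 cells/well, exposed to compounds plus 20 nM camptothecin for at least 48 h at 37 C; viability read as ATP content by CellTiter-Glo luminescence.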
Numbers stand for hits; - = inactive; ? = inconclusive; . = no result shown; [ ] = remark or other dose. Shown are actives, neighbours in structure and some others; about 19% of the full set was active somewhere. Calls come from the whole dose curve; as a rule, active = well fitted curve in the direction sought with a large enough effect; inconclusive = small, poorly fitted or top-dose-only effect, or another doubt; inactive = no such curve, though single readings can be large; an effect the other way counts as inactive or inconclusive.

SMILES	HT1080NT lethal	KB-V1 MDR tox	DT40 TDP1 no CPT	HT1080 IDH1KD tx	KB-3-1 tox	TDP1 cell CPT
CN(Cc1ccno1)Cc1cn(C)nc1-c1ccc(Oc2ccccc2)cc1	-	?	?	-	-	?
Cc1cc(-c2n[nH]c(=S)n2/N=C/C=C/c2ccco2)n[nH]1	-	-	-	-	-	-
COc1ccc(-c2ccc(SCC(=O)c3ccccc3)nn2)cc1OC	-	?	13µM	-	-	?
COc1ccc(Br)cc1CNC(=O)c1ccc(-n2c(C)cc3c2CCC(C)C3)cc1 (stereo unspecified)	.	.	18.4µM	.	.	23.1µM
Cc1ccc(S(=O)(=O)NNc2c3ccccc3nc3ccc(Cl)cc23)cc1	-	?	8.2µM	-	-	23µM
Cc1cccc(-n2c(SCc3ccc(C#N)cc3)nnc2-c2c[nH]c3ccccc23)c1	?	3.26µM	?	?	?	?
Oc1cccc(-c2nc3c4c(ncn3n2)-c2ccccc2CC42CCCC2)c1	?	7.3µM	18µM	11µM	-	18µM
Cc1ccc(NC(=O)C2CCCN(S(=O)(=O)c3ccc(F)cc3)C2)cc1 (stereo unspecified)	.	-	16µM	.	-	23µM
COc1cccc(CN2CCC(C)(Oc3cccc(Cl)c3)C2)c1OC (stereo unspecified)	?	-	16µM	-	-	?
Cc1cc(C(=O)CSc2nc3ccccc3[nH]2)c(C)n1CC1CCCO1 (stereo unspecified)	-	2.31µM	5.17µM	?	3.66µM	7.31µM
Cc1ccc(C(=O)NCCc2cccc(Cl)c2)cc1[N+](=O)[O-]	-	16µM	21µM	-	-	21µM
CCOC(=O)c1c(NC(=O)CCCOc2ccccc2C)sc2c1CCC(C)C2 (stereo unspecified)	.	-	-	.	-	-
CCc1noc(C)c1C(=O)OCC(=O)Nc1ccc(F)cc1Cl	-	-	?	-	-	-
O=C(Cn1c(=O)n(CCc2c[nH]c3ccccc23)c(=O)c2cccnc21)Nc1ccccc1F	-	-	23µM	-	-	15µM
O=[N+]([O-])c1ccccc1-c1ccc(CN2CCN(c3ccccc3)CC2)o1	-	-	-	-	-	-
c1ccc(-c2nc(NCC3CCCO3)c3ccccc3n2)nc1 (stereo unspecified)	?	?	4.61µM	-	?	5.17µM
Cc1cccc2c1c1ccc3c(c1n2C)C(=O)C=CC3=O	-	-	0.411µM	-	-	0.461µM
c1ccc(OCCNc2ccn3nc(-c4ccco4)cc3n2)cc1	-	-	?	-	-	?
COc1cc(NC(=O)c2cc(OC)c(OC)c(OC)c2)ccc1NC(=O)c1cccs1	-	?	?	?	-	?
CN(C)CCCNc1c2ccccc2nc2ccccc12	4.1µM	12µM	2.6µM	5.2µM	1.6µM	2.9µM
Cc1ccc(CNC(=O)C(CC(C)C)N2Cc3ccccc3C2=O)cc1 (stereo unspecified)	.	-	?	.	-	?
NNc1nc2c(F)cccc2s1	-	?	15µM	-	?	?
COc1ccc(N=C2S/C(=C\c3cc(C)n(C)c3C)C(=O)N2CC(C)C)cc1	-	2.6µM	18µM	-	-	?
Cn1c(=O)c(-c2ccc(Cl)cc2)nc2cnc(N3CCNCC3)nc21	.	.	16.4µM	.	.	10.3µM
Cc1ccc(NC(=O)CN2C(=O)c3cccnc3Oc3ccc(Cl)cc32)cc1	.	-	29.1µM	.	-	20.6µM
SMILES	HT1080NT lethal	KB-V1 MDR tox	DT40 TDP1 no CPT	HT1080 IDH1KD tx	KB-3-1 tox	TDP1 cell CPT
Cc1ccc(CCNC(=O)CCCn2c(=O)c3ccccc3n(Cc3ccccc3C#N)c2=O)cc1	.	-	?	.	-	?
CCc1ccccc1NC(=O)Nc1cc(C(=O)NCc2ccccc2OC)ccc1N1CCCC1	.	-	?	.	-	14.6µM
CCCN1CNc2c(c(=O)[nH]c(=S)n2CCc2cccc(C)c2C)C1	-	.	13µM	-	.	?
COc1ccc(OC)c(C(=O)COC(=O)C(CCSC)NC(=O)COc2ccccc2)c1 (stereo unspecified)	-	-	-	-	-	-
Cc1ccc(N(CC(=O)N2CCN(c3ccc(Cl)cc3)CC2)S(=O)(=O)c2c(C)noc2C)cc1	.	-	23µM	.	?	?
OC(CNCc1ccc(Cl)cc1)(c1ccccc1)c1ccc(F)cc1 (stereo unspecified)	?	-	23µM	?	-	?
Oc1ccccc1C=Nc1ccccc1-c1nc2ccccc2[nH]1	-	-	16µM	?	-	?
COc1ccc(N(CC(=O)N2CCN(c3ccccc3F)CC2)S(=O)(=O)c2ccc(C)cc2)cc1	-	.	?	-	.	?
COC(=O)c1c(N2C(=O)CC(Sc3ccccc3C(=O)O)C2=O)sc2c1CCCC2 (stereo unspecified)	-	-	7.31µM	-	-	?
Cc1ccc(NC(=O)CC2OC(=O)c3ccccc32)cc1S(=O)(=O)N1CCOCC1 (stereo unspecified)	-	-	-	-	-	-
COc1cc(CNCc2ccccc2)ccc1OCC(O)c1ccccc1 (stereo unspecified)	-	-	?	-	-	-
CCOc1ccccc1N(C)C(=O)c1cn(C)c(=O)c2ccccc12	-	-	-	-	-	-
CC(C)CCNC(=O)C(=O)Nc1c2c(nn1-c1ccc(Cl)cc1)CSC2	.	.	12µM	.	.	26µM
O=C(CSc1nc(-c2ccccc2)cs1)NCc1ccco1	-	?	?	-	-	-
Cc1ccccc1S(=O)(=O)N1CCN(c2ccc3c(c2)C2CC3CCN2C(=O)OCc2ccccc2)CC1 (stereo unspecified)	-	-	16µM	-	-	?
COc1ccccc1N1CCN(S(=O)(=O)CCNC(=O)Cc2ccc(F)cc2)CC1	-	18µM	?	?	?	21µM
COc1ccc(OC)c(C(=O)COC(=O)COc2ccccc2)c1	-	-	5.8µM	-	-	14.6µM
Cc1onc(-c2c(Cl)cccc2Cl)c1/C(N)=N/OC(=O)C1CC1	-	-	-	-	-	-
CCCCNC(=O)C1(C)CCN1C(=O)c1ccc2ccccc2n1 (stereo unspecified)	-	-	-	-	-	?
CC(=O)c1ccc(-c2cc(F)cc3c2OC(CNC(=O)c2ccc[n+]([O-])c2)C3)s1 (stereo unspecified)	.	.	-	.	.	-
COc1cccc(NC(=O)CN(C)C(=O)c2ccccc2-c2nc3ccccc3s2)c1	-	18.4µM	23.1µM	-	-	?
COc1cc2ccccc2ccc1=NO	-	16µM	12µM	-	?	16µM
COc1cc(-c2nn3c(-c4ccccc4)nnc3s2)cc(OC)c1OC	-	?	?	-	?	?
COc1ccc(COc2cc(-c3cccc(OC)c3)nc3ccc(NC(=O)C(C)C)cc23)cc1	?	?	4.6µM	2.9µM	2.6µM	4.6µM
O=S1(=O)CC(N2CC=CC2)CN1Cc1cn(Cc2ccc(F)cc2)nn1 (stereo unspecified)	-	-	-	-	-	-
CCOc1cccc(-c2nnc3sc(-c4cc(OC)c(OC)c(OC)c4)nn23)c1	-	8.2µM	?	-	?	?
